In PubChem BioAssay AID2685 (National Center for Advancing Translational Sciences (NCATS), 2010):
The whole screen tested about 320,000 compounds, of which about 2,100 (0.66%) were called active. Inconclusive results (about 53%) are left out. Calls follow the shape of the dose curve; as a rule, active = well fitted inhibition curve with a large enough effect in the signal ratio, with a control signal flat (not every such curve was filed as active); inconclusive = small, poorly fitted or top-dose-only effect, or effect the other way, or a change in a side signal; inactive = flat fitted curve, though single readings scatter; the % refers to the signal ratio. Many of the other results were omitted from the sample, so actives are more common in it than they were.
Potency is read from the fitted curve at half-maximal effect.

Test: qHTS Assay for Lipid Storage Modulators in Drosophila S3 Cells;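 as to cell number change: cells counted by Cell Tracker Red CMTPX staining in the red channel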; as to lipid storage change, negative = inhibition: % is scaled to controls: 0 for no effect and ±100 for the full control effect
Conditions: BODIPY lipid droplet fluorescence, 18-24 h, cells fed with added oleic acid; cell number change: measured here: cell count max response; series mostly up to 46.1 µM; lipid storage change, negative = inhibition: at the top concentration
Summary of the method: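 Drosophila S3 cells got compounds at several concentrations plus oleic acid (400 uM solution). Laser-scanning cytometry with 488 nm excitation read lipid droplets at 500-530 nm and cells at 575-640 nm. Percent activity was relative to 20 uM Triacsin C.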
With `CN(C)C(=O)C(OC(=O)c1ccc2ccccc2n1)c1ccccc1` (stereo unspecified) the “outcome” value was “inactive” and the cell number change was 16.5%.
In the case of `CSc1cc(C)n(-c2ccccc2C)c(=S)c1C(C)=O`, the Potency is reported as 29.1 µM (active) and the cell number change is reported as 16.2%.
In the case of `C=CCn1c(=O)c(C(=O)Nc2ccccc2C)c(O)c2ccccc21`, the Potency is reported as 18.4 µM (active) and the cell number change is reported as -12.3%.
With `Cc1cc(OC(C)C(=O)NNC(=O)Nc2ccc(F)cc2F)cc(C)c1Cl` (stereo unspecified) the “lipid storage change, negative = inhibition” value was -7.22% (inactive) and the cell number change was 12.3%.
In the case of `COc1ccc(CNc2nc(S(=O)(=O)c3ccccc3)c(Cl)s2)cc1OC`, the “lipid storage change, negative = inhibition” value is reported as -3.6% (inactive) and the cell number change is reported as -10.4%.
With `CC(C)C(=O)Nc1cc(=O)[nH]c2ncnn12` the Potency was 5.8 µM (active) and the cell number change was -10.1%.
In the case of `Cc1cccc(N(CC(N)=O)C2SC(=O)NC2=O)c1` (stereo unspecified), the “lipid storage change, negative = inhibition” value is reported as -0.47% (inactive) and the cell number change is reported as 8.77%.
For `C=CCn1c(SCC(=O)NCc2ccc3c(c2)OCO3)nnc1C1CCCCC1`, the “lipid storage change, negative = inhibition” value was -2% (inactive) and the cell number change was -24%.
For `CCOC(=O)c1c(-c2ccccc2)csc1NC(=O)/C(C#N)=C/c1ccc(OC)c(OC)c1`, the “outcome” value was “inactive” and the cell number change was -0.159%.
In the case of `Cc1ccc(S(=O)(=O)N(CC(=O)NC2CC2)c2ccc(C)c(Cl)c2)cc1`, the “lipid storage change, negative = inhibition” value is reported as -26.3% (inactive).
For `Cc1cc(-c2nn(C)c(=O)c3ccccc23)ccc1CNC(=O)NC1CCCCC1`, the “lipid storage change, negative = inhibition” value was 11.4% (inactive) and the cell number change was 19.3%.
In the case of `COc1ccc(S(=O)(=O)N2CCCC2C(=O)Nc2ccc(C(C)=O)cc2)cc1` (stereo unspecified), the “lipid storage change, negative = inhibition” value is reported as 10.3% (inactive) and the cell number change is reported as -11.3%.
In the case of `Cc1ccc(C)c(N2CCN(C(=O)Nc3ccc4c(c3)N(C)C(=O)CS4)CC2)c1`, the “lipid storage change, negative = inhibition” value is reported as 6.34% (inactive) and the cell number change is reported as -6.47%.
With `COc1ccc(-c2csc(NC(=O)c3cccc(N4C(=O)CCC4=O)c3)n2)cc1OC` the “lipid storage change, negative = inhibition” value was -8.17% (inactive) and the cell number change was 19.9%.
For `Cc1cc(S(=O)(=O)NCc2ccccc2)ccc1OCC(=O)NCc1ccccn1`, the Potency was 5.17 µM (active) and the cell number change was 6.72%.
In the case of `COC(=O)NC1CCC(NC(=O)OC)CC1` (stereo unspecified), the “outcome” value is reported as “inactive” and the cell number change is reported as -8.14%.
For `Cc1cccc(NC(=S)NCCc2ccc(S(N)(=O)=O)cc2)c1C`, the “lipid storage change, negative = inhibition” value was -4.15% (inactive) and the cell number change was -9.26%.
In the case of `COc1ccc(CCNC(=O)C(=O)NCC2OCCN2S(=O)(=O)c2cccs2)cc1` (stereo unspecified), the “lipid storage change, negative = inhibition” value is reported as 15.5% (inactive) and the cell number change is reported as 0.232%.
In the case of `Cc1cc(C)nc(OC(C(=O)O)C(OCC(C)C)(c2ccccc2)c2ccccc2)n1` (stereo unspecified), the Potency is reported as 29.1 µM (active) and the cell number change is reported as -23.5%.
With `COc1ccc(C(=O)C[n+]2cccc(C)c2)cc1` the “lipid storage change, negative = inhibition” value was 4.32% (inactive) and the cell number change was 11.3%.
In the case of `Cc1cccc(C(=O)N2CCN(c3ncnc4c3cnn4-c3ccccc3)CC2)c1`, the “lipid storage change, negative = inhibition” value is reported as -9.57% (inactive) and the cell number change is reported as -21.5%.
In the case of `COc1ccc(Br)cc1S(=O)(=O)NCCCN1CCOCC1`, the “lipid storage change, negative = inhibition” value is reported as 12.5% (inactive).
With `Cc1nc(C)c(C(=O)Nc2ccccc2)s1` the “lipid storage change, negative = inhibition” value was 2.24% (inactive) and the cell number change was 13.8%.
In the case of `COc1cc(NC(=O)c2cccc([N+](=O)[O-])c2)ccc1NC(=O)c1ccco1`, the “lipid storage change, negative = inhibition” value is reported as -17.8% (inactive) and the cell number change is reported as -8.46%.
In the case of `COc1cccc(-c2cc(C(=O)NCC3CCCO3)c3ccccc3n2)c1` (stereo unspecified), the “lipid storage change, negative = inhibition” value is reported as 23.6% (inactive).
In the case of `CCOC(=O)c1[nH]c(C)c(C(=O)NCCCN2CCOCC2)c1C`, the “lipid storage change, negative = inhibition” value is reported as 10.9% (inactive) and the cell number change is reported as 18.3%.
In the case of `Cn1c(=O)oc2cc(S(=O)(=O)Nc3ccccc3)ccc21`, the cell number change is reported as -3.03% and the lipid storage change, negative = inhibition is reported as -3.68% [at 9.22 µM] (inactive).
In the case of `CN(C)S(=O)(=O)c1cccc(NC(=O)c2cncc(Br)c2)c1`, the “lipid storage change, negative = inhibition” value is reported as 8.64% (inactive).
With `CN1CCN(S(=O)(=O)c2ccc(Nc3cccc(Cl)c3)c([N+](=O)[O-])c2)CC1` the “lipid storage change, negative = inhibition” value was 10.8% (inactive) and the cell number change was 8.16%.
With `O=C(Nc1ccc(Cl)cc1)C1CCCN(c2ncnc3c2nc2n3CCCCC2)C1` (stereo unspecified) the “lipid storage change, negative = inhibition” value was -22.9% (inactive) and the cell number change was -19.1%.
For `CCCn1nc(C(=O)N2CCc3ccccc3C2)c2ccccc2c1=O`, the “lipid storage change, negative = inhibition” value was 4.01% (inactive) and the cell number change was -8.58%.
With `Cc1cc(C)n(CCC(=O)N=Nc2c(O)[nH]c3ccc(Br)cc23)n1` the “lipid storage change, negative = inhibition” value was 4.25% (inactive) and the cell number change was -11.1%.
In the case of `CCN(Cc1ccccc1)c1ccc(/C=N/NC(=S)NC(C)C)cc1`, the “lipid storage change, negative = inhibition” value is reported as -15.2% (inactive) and the cell number change is reported as -13%.
With `O=C(CS(=O)CC(=O)N(CC(=O)NC1CCCC1)c1ccc2c(c1)OCCO2)Nc1ccc(F)cc1` (stereo unspecified) the “outcome” value was “inactive” and the cell number change was 11.4%.
In the case of `Cc1cc(=S)cc(C)n1CCCO`, the “lipid storage change, negative = inhibition” value is reported as 0.297% (inactive) and the cell number change is reported as -15.3%.
For `O=Cc1cccn1-c1sc2c(c1C(=O)O)CCCC2`, the “lipid storage change, negative = inhibition” value was 0.304% (inactive) and the cell number change was -5.54%.
For `Cc1ccc2nc(NC(=O)CSc3nnc(C)c(=O)n3N)sc2c1`, the “lipid storage change, negative = inhibition” value was -29.4% (inactive) and the cell number change was 0.333%.
With `CCSc1nnc2nc3[nH]c4c(C)cccc4c3nn12` the “outcome” value was “inactive” and the cell number change was 0.802%.
With `CC(=O)N1N=C(c2ccncc2)OC12CCCCCC2` the “outcome” value was “inactive” and the cell number change was 5.48%.
With `COc1ccccc1N(CC(=O)NCC1CCCO1)C(=O)CNS(=O)(=O)c1ccccc1` (stereo unspecified) the “lipid storage change, negative = inhibition” value was 6.59% (inactive).
For `CCOc1ccc2nc(NCCNC(=O)CC)c(C#N)cc2c1`, the “outcome” value was “inactive” and the cell number change was 0.214%.
In the case of `Cc1oc2c(c1C(=O)NC(Cc1c[nH]c3ccccc13)C(=O)O)CCCC2` (stereo unspecified), the “lipid storage change, negative = inhibition” value is reported as 6.04% (inactive) and the cell number change is reported as 18%.
With `CCc1cc(C(=O)N2CCN(S(=O)(=O)c3cc(C)ccc3C)CC2)sc1C` the Potency was 20.6 µM (active) and the cell number change was -8.23%.
For `CC(=O)c1ccc(NC2OC(CO)C(O)C(O)C2O)cc1` (stereo unspecified), the Potency was 32.6 µM (active) and the cell number change was -9.97%.
In the case of `CC(C)(C)c1cc(S(=O)(=O)CCc2ccncc2)cc(C(C)(C)C)c1F`, the “outcome” value is reported as “inactive” and the cell number change is reported as -5.56%.
For `O=C(Nc1ccc(N2CCOCC2)cc1)C1CC(=O)N(c2ccc(F)cc2)C1` (stereo unspecified), the “lipid storage change, negative = inhibition” value was -18.1% (inactive) and the cell number change was 18.8%.
In the case of `CCN(C(=O)CSc1nc2ccc(OC)cc2[nH]1)C1CCS(=O)(=O)C1` (stereo unspecified), the “outcome” value is reported as “inactive”.
For `O=C(OCC(=O)N1CCCC1=O)c1nc(Cl)c(Cl)c(Cl)c1Cl`, the Potency was 7.08 µM (active) and the cell number change was -29%.
For `CC(C)Oc1ccc(/C=C/C(=O)NCC2COc3ccccc3O2)cc1` (stereo unspecified), the “outcome” value was “inactive” and the cell number change was -3.08%.
For `CCN1C(=O)[C@H]2[C@@H](c3ccc(C)cc3)N3C(=O)N(c4ccc(C(F)(F)F)cc4)C(=O)[C@@]3(CC(C)C)[C@H]2C1=O`, the Potency was 18.4 µM (active) and the cell number change was 11.1%.
For `CN(C)S(=O)(=O)c1ccc(C(=O)NCCSc2ccc(Br)cc2)cc1`, the “lipid storage change, negative = inhibition” value was 19% (inactive) and the cell number change was 20%.
For `COc1ccc(C(=S)N2CCOCC2)cc1OC(=O)c1ccccc1Cl`, the “lipid storage change, negative = inhibition” value was -28.4% (inactive) and the cell number change was 11.8%.
In the case of `C#CCOc1ccc(C2C3=C(CC(C)(C)CC3=O)N(CC(=O)O)C3=C2C(=O)CC(C)(C)C3)cc1`, the “outcome” value is reported as “inactive” and the cell number change is reported as -0.525%.
For `O=C1CN(C(=O)CNC(=O)c2cccc(Cl)c2)c2ccccc2N1`, the “lipid storage change, negative = inhibition” value was 0.224% (inactive) and the cell number change was 17%.
With `Cc1cc(/C=N/Nc2nc(N3CCOCC3)nc(N3CCOCC3)n2)c(C)n1-c1ccccc1` the “lipid storage change, negative = inhibition” value was 0.381% (inactive) and the cell number change was 2.32%.
In the case of `COc1ccc(Cl)cc1NC(=O)CCNC(=O)OCc1ccccc1`, the Potency is reported as 7.31 µM (active) and the cell number change is reported as -13.6%.
In the case of `CN1CCN(c2ccccc2NC(=O)c2ccc(-c3ccc(Cl)c(Cl)c3)o2)CC1`, the “outcome” value is reported as “inactive”.
In the case of `O=C(N1CCN=C1SCc1cccnc1)C12CC3CC(CC(C3)C1)C2`, the “outcome” value is reported as “inactive”.
In the case of `CCOC(=O)C1CCN(C(c2cccc(F)c2)c2sc3nc(C)nn3c2O)CC1` (stereo unspecified), the “lipid storage change, negative = inhibition” value is reported as 1.57% (inactive) and the cell number change is reported as 9.03%.
For `O=C(CCl)Nc1c2c(nn1-c1ccccc1)CSC2`, the Potency was 20.6 µM (active) and the cell number change was -21.4%.
For `O=C(CNC(=O)c1cccs1)NCC(=O)OCc1ccc(F)cc1`, the “lipid storage change, negative = inhibition” value was -4.32% (inactive) and the cell number change was -6.51%.
With `CCc1ccc(NC(=O)CSc2nc(=O)n(CCCN3CCOCC3)c3c2CCCC3)cc1` the Potency was 14.6 µM (active) and the cell number change was -8.01%.
